# PubChem BioAssay (NCI)
# About 83,000 compounds went through this panel and 20% of them were active in at least one assay; those are over-represented in the sample as a whole.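 96-well plates, one dose, 48 hours. Percent growth reported; active if below 10.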 Unmarked numbers belong to inactive results. Active and inactive are the calls of the source.
# Legend:
# Assay in all cases: NCI-60 one-dose screen, 48 h (100 = growth as untreated, 0 = no growth, -100 = all killed)
# Details in all cases: 10 µM unless noted
# [1] = system: NCI-H23 lung
# [2] = system: NCI-H322M lung
# [3] = system: HOP-62 NSCLC
# [4] = system: NCI-H460 lung
# [5] = system: HOP-92 NSCLC
# [6] = system: NCI-H522 lung
# [7] = system: A549/ATCC NSCLC
# [8] = system: 786-0 renal
# [9] = system: COLO 205 colon
# [10] = system: DU-145 prostate
# [11] = system: K-562 leukemia
# [12] = system: MALME-3M melanoma
# [13] = system: MDA-MB-231 breast
# [14] = system: RXF 393 renal
# [15] = system: SF-268 CNS
# [16] = system: SF-295 CNS
# [17] = system: SF-539 CNS
# [18] = system: UACC-257 melanoma
# [19] = system: M14 melanoma
# [20] = system: HCT-15 colon
Compound,growth [1],growth [2],growth [3],growth [4],growth [5],growth [6],growth [7],growth [8],growth [9],growth [10] [%],growth [11],growth [12],growth [13],growth [14],growth [15],growth [16],growth [17],growth [18],growth [19],growth [20]
CCOC(=O)c1ccc(N=Cc2sc(=O)[nH]c2O)cc1,98%,101%,95.4%,101%,90.1%,93.7%,96.6%,98.4%,104%,103,103%,91.2%,95.5%,102%,88.3%,94.1%,94%,96.9%,97.9%,99.1%
COC(=O)/C(CCC=C(C)C)=C1\[C@@H](OC(C)=O)C[C@@]2(C)[C@H]1CC(=O)[C@H]1[C@@]3(C)CC[C@H](NCc4ccccc4)[C@@H](C)[C@@H]3CC[C@@]12C,93.4%,103%,87.3%,88.8%,49.7%,108%,81.7%,65.9%,60%,96.5,28.8%,92.5%,90.5%,69.4%,79.6%,98.2%,82.9%,99.7%,89.7%,72.1%
O=C1c2cc(Br)ccc2Oc2cc([N+](=O)[O-])ccc2N1c1ccc(I)cc1F,93%,103%,102%,102%,101%,96.2%,82%,104%,123%,105,101%,99.8%,101%,94.5%,93.1%,98.2%,101%,97.6%,91.8%,97.7%
O=C(Nc1ccc(Br)cc1F)c1cc(I)ccc1O,4.95% (active),2.64% (active),0.452% (active),6.01% (active),-27.7% (active),-30% (active),4.34% (active),2.92% (active),104%,17.2,10.3%,-20.4% (active),32.3%,1.53% (active),12.7%,0.923% (active),9.06% (active),-12.9% (active),16.8%,11.9%
O=c1oc2ccc(Cl)cc2c(=O)n1-c1cc(C(F)(F)F)cc(C(F)(F)F)c1,-5.36% (active),3.4% (active),-9.09% (active),1.5% (active),-7% (active),-14.3% (active),6.11% (active),-11.8% (active),-74.8% (active),14.4,8.63% (active),-33.8% (active),-21.9% (active),-5.99% (active),3.66% (active),-65.1% (active),-5.73% (active),-14.7% (active),-22.5% (active),-5.03% (active)
CCOC(=O)c1cnc2c(C)cccc2c1Nc1ccc(C(C)=O)cc1,32.1%,42.7%,-76.6% (active),-68.6% (active),-1.13% (active),-78.5% (active),-60.9% (active),8.84% (active),-91.5% (active),22,-21.5% (active),-81% (active),11.2%,-54.5% (active),43.5%,-82.2% (active),-44.9% (active),-58.4% (active),-67.6% (active),0.0229% (active)
O=C(N/N=C/c1ccccc1O)C(=O)Nc1ccc(F)cc1,57.7%,26.6%,50.1%,23.1%,65%,15.7%,44.8%,53.8%,9.67% (active),46.5,42.3%,70.9%,43.8%,74.3%,48.8%,4.78% (active),33.7%,27.2%,50%,28.2%
O=C(Nc1ccc(Cl)cc1F)c1cc(Br)ccc1O,4.02% (active),7.3% (active),1.76% (active),4.27% (active),-12.8% (active),-12.9% (active),7.61% (active),3.02% (active),51.5%,17.2,8.83% (active),-16.9% (active),-26.1% (active),7.94% (active),13.6%,-48.3% (active),7.34% (active),-15.8% (active),8.91% (active),4.84% (active)
